Shown are actives, neighbours in structure and some others; about 19% of the full set was active somewhere.
TDP1 cell CPT: growth inhibition of DT40 Tdp1-/-;hTDP1 cells with camptothecin (screen for TDP1 inhibitors); chicken DT40 Tdp1-/-;hTDP1 cells + 20 nM CPT, ATP luminescence, 48 h; Potency, µM (highest dose often 46.2 µM), inactives show at the top dose activity change, negative = growth inhibition, actives largely listed as inhibitors; actives 12% (n = 420,000); further: potency means the concentration at half of the fitted maximal effect; nearly all actives have a fitted effect of over 55% in size
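Cell growth measured by CellTiter-Glo luminescence after a minimum 48 h, 37 C compound exposure with 20 nM CPT in Tdp1-knockout DT40 cells stably expressing hTDP1, seeded 400/well; qHTS titration format.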
IL1B secr inh: inflammasome signaling inhibition, IL-1 beta readout. THP-1 LPS/ATP IL-1B secretion, AlphaLISA, 16 h; stronger effect = lower value. activity change, % at 57.5 µM. actives 4.7% (n = 360,000). AID 743279; in the data active means activity change below about -50%; inconclusive means mostly about -30% to -49%
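Secreted IL-1B measured by AlphaLISA bead assay after 16 h compound exposure of THP-1 cells; compounds (final up to 57.5 uM) added 1 h before LPS (250 ng/mL) and ATP (1.25 mM) stimulation; lower signal means less secretion.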
DT40 TDP1 no CPT: qHTS for Inhibitors of human tyrosyl-DNA phosphodiesterase 1 (TDP1): qHTS in cells in absence of CPT | AID 686978, 2013 | actives 15% (n = 420,000) | Potency, µM (doses to about 46.2 µM), for the others: at the highest dose activity change, negative = growth inhibition, hits mostly inhibitors | DT40 Tdp1-/- hTDP1 cells, no CPT, ATP luminescence, 48 h; further: potency means the concentration at half of the fitted maximal effect; nearly all actives have a fitted effect of over 55% in size
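Chicken DT40 Tdp1-/- cells complemented with human TDP1, screened without camptothecin (DMSO vehicle only), 400 cells/well. Compounds pin-transferred, cells incubated at 37 °C for at least 48 hr. Growth read as ATP-dependent luminescence (CellTiter-Glo, 30 min at RT).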
HT1080-NT tox: kills 2HG-producing HT-1080-NT fibrosarcoma cells | HT-1080-NT fibrosarcoma viability, CellTiter-Glo ATP luminescence, 48 h | Potency, µM (highest dose often 46.1 µM), for inactives: top-dose activity, negative = less viability, usual class: cytotoxic | actives 1.6% (n = 360,000) | AID 686970;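 further: NT is the 2HG producing partner of a matched IDH1 knockdown line; potency means the concentration at half of the fitted maximal effect; 0% = DMSO-treated cells and -100% = media-only wells without cells; nearly all actives have a fitted effect of over 55% in size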
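750 cells/well, RPMI + 5% FBS; 2 h settle, compound pin-transfer, 48 h at 37 degrees C. CellTiter-Glo 10 min RT, luminescence. Normalized to DMSO and media-only wells.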
HT1080 IDH1KD tx: kills HT-1080 cells with IDH1 knockdown; Potency, µM (series often up to 46.1 µM), for the others: at the highest dose activity, negative = toxicity, most hits filed as cytotoxic; HT-1080 IDH1 knockdown viability, ATP luminescence, 48 h; actives 2% (n = 360,000);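 further: potency means the concentration at half of the fitted maximal effect; 0% = DMSO wells and -100% = cell-free medium wells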
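HT-1080-IDH1KD cells (IDH1 knocked down), 750/well in RPMI with 5% FBS, treated with compound 48 h at 37 degrees C. Viability by CellTiter-Glo luminescence, normalised to DMSO and no-cell wells; concentration-response curves classed.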
* marks the source's active call; other numbers are inactive results; ? = inconclusive; . = not tested or not shown; [ ] = remark or other dose. Unless noted, the call rests on the fitted dose curve; in most records, active means well fitted curve in the direction sought with a large enough effect; inconclusive means small, poorly fitted or top-dose-only effect, or another doubt; inactive means no such curve, though single readings can be large; an effect the other way counts as inactive or inconclusive. Unless noted, on the % scale 0 is the no-effect control and ±100 the full control effect.

SMILES	TDP1 cell CPT	IL1B secr inh	DT40 TDP1 no CPT	HT1080-NT tox	HT1080 IDH1KD tx
Cc1cc(OCc2ccc(F)cc2)nc(-c2ccccc2O)n1	0.1%	21.7	-17.1%	7.4%	-2.0%
CC(C)C[C@@H](CN1CCC[C@@H]1CN1C(=O)C(=O)NC[C@@H]1Cc1ccccc1)N1C[C@H](Cc2ccc(O)cc2)N(CC2CCCCCC2)C(=O)C1=O	?	-71.8*	?	?	?
COc1ccc(CSc2nnnn2-c2ccccc2)cc1	-13.6%	-7.7	-20.1%	3.2%	1.3%
COc1ccc(-c2cc3c(=O)n(CC(=O)Nc4cccc(Cl)c4)nc(C)n3n2)cc1	14.6µM*	4.3	?	-3.8%	-0.9%
CC(O)Cc1cn([C@@H](CCCCNC(=O)OC(C)(C)C)C(=O)N2CCN(C(=O)OC(C)(C)C)CC2)nn1 (stereo not given in full)	-15.3%	16.1	-4.3%	-15.3%	7.1%
Cc1ccc(C2=Nc3ccccc3N(CC(=O)NCc3ccccc3Cl)C(=O)C2)cc1C	?	.	20.6µM*	.	.
CN(C(=O)CN1C(=O)c2ccccc2S1(=O)=O)C1CCCCC1	0.5%	16.9	-13.6%	-8.0%	-10.6%
COc1c2ccoc2c(OC(C)=O)c2oc(C)cc(=O)c12	-21.6%	-50.7*	?	-7.4%	-9.7%
CCOc1ccc(S(=O)(=O)N(CC(=O)NCCSc2ccc(C)cc2)c2ccccc2)cc1	-19.5%	.	-19.1%	.	.
Cc1c(C)n(CCc2c[nH]c3ccccc23)ccc1=O	-0.4%	-2.9	-13.4%	9.1%	7.0%
Cc1cc(SCC(=O)OC/C(O)=C(\C#N)c2nc3ccccc3[nH]2)c(C)cc1Br	?	-100.1*	?	?	?
CCN(CC)c1ccc(NC(=O)c2cccnc2)cc1	?	-1.8	?	-7.6%	-5.4%
O=S(=O)(NCCN1CCOCC1)c1cccc(C(F)(F)F)c1	1.6%	24.9	-0.9%	-11.1%	-0.5%
Cc1[nH]n(-c2ccc([N+](=O)[O-])cc2)c(=O)c1/C=N/N1CCOCC1	11.6µM*	0.2	?	?	?
COc1ccc(/C=C2\Oc3ccccc3C2=O)cc1	?	-5.6	18.4µM*	9.6%	-2.5%
CCCCCC[N+](C)(C)CC/C=C1/c2ccccc2Sc2ccc(Cl)cc21	7.31µM*	-24.1	5.8µM*	-20.3%	-23.5%
CCOc1ccc(-n2nc3ccc(NC(=O)COc4ccccc4C)cc3n2)cc1	?	.	18.4µM*	.	.
CCc1ccc(/C=C2\SC(=S)N(CCCC(=O)Nc3ccccn3)C2=O)cc1	?	-13.0	?	5.5%	6.2%
COc1ccc(Oc2nc3c(c(=O)n(C)c(=O)n3C)n2Cc2ccccc2Cl)cc1	?	.	13µM*	.	.
COc1ccccc1N1CCN(C(=O)c2ccc(CN3CCOCC3)cc2)CC1	?	8.4	?	-8.0%	7.4%
Cc1ccc(S(=O)(=O)N2CCC(C(=O)NCCN3CCOCC3)CC2)cc1	-0.9%	-3.3	-7.8%	-2.4%	0.2%
Cn1c(C(=O)NCCc2ccccc2)cc2cc(S(=O)(=O)N3CCCCC3)ccc21	14.6µM*	.	?	.	.
CCOc1ccc2[nH]c(=O)c(CN(Cc3cccs3)C(CC)c3nnnn3C(C)(C)CC)cc2c1 (stereo not given)	20.6µM*	?	18.4µM*	?	?
CC(=O)N1c2ccccc2C(C)=CC1(C)C	-18.4%	15.0	-17.5%	11.5%	-0.4%
CC(=O)Nc1ccc(/C=C/c2ccnc3ccccc23)cc1[N+](=O)[O-]	1.41µM*	.	?	.	.
SMILES	TDP1 cell CPT	IL1B secr inh	DT40 TDP1 no CPT	HT1080-NT tox	HT1080 IDH1KD tx
COc1ccc(C(c2nnnn2CCc2ccccc2)N2CCN(C)CC2)cc1OC (stereo not given)	-12.4%	-7.0	-2.6%	9.1%	-2.1%
CCCN=C1N(C)C[C@@H]2[C@@H]3C(=O)N(C)C(=O)[C@@H]3[C@](CC)(C(=O)OC)N12	-10.4%	8.8	-0.4%	24.8%	8.5%
COCCCNC(=O)C[C@H]1C[C@H](C(=O)N2CCCCC2)[C@@]2(CCc3ccccc3)c3[nH]c4ccc(Cl)cc4c3CCN2C1=O	8.2µM*	-17.4	4.61µM*	7.0%	4.1%
COc1ccc(NC(=S)NC(NC(=O)c2ccccc2Cl)C(Cl)(Cl)Cl)c([N+](=O)[O-])c1 (stereo not given)	?	-86.8*	?	?	1.6%[9.24 µM]
COc1cc(NS(=O)(=O)c2ccc(NC(=S)NC(=O)c3cccs3)cc2)nc(OC)n1	-8.6%	24.8	0.2%	9.1%	14.4%
Clc1ccc(CCNC(c2nnc(-c3ccccc3)o2)c2ccccc2Cl)cc1 (stereo not given)	18.4µM*	.	23.1µM*	.	.
Nc1cc(S(=O)(=O)Nc2ccc(Cl)cc2)ccc1N1CCOCC1	7.31µM*	-10.7	5.17µM*	?	-12.4%
CC1CCN(c2ncnc3c2c(-c2ccccc2)cn3-c2ccc(Br)cc2)CC1	-0.4%	.	13.7%	.	.
CC1(C(=O)Nc2cnc3ccccc3c2)CCN1C(=O)CCc1ccccc1 (stereo not given)	18.4µM*	-15.9	18.4µM*	5.9%	-1.7%
Cc1ccc(Nc2ncc(C(=O)NCCCN3CCN(C)CC3)c3ccccc23)cc1Cl	?	-78.0*	?	16.4µM*	25.9µM*
Cn1ccc2c(-c3cccc4ccccc34)cc3c(c21)C1CCC3C1 (stereo not given)	-51.3%	19.0	?	-4.3%	-10.0%
COc1ccc(C2CC(=O)c3cnc(NC(=O)c4ccccc4OC)nc3C2)c(OC)c1 (stereo not given)	16.4µM*	8.4	14.6µM*	-17.9%	-11.6%
CC(C)C[C@@H](CN)NC(=O)c1nc[nH]c1C(=O)N[C@@H](CC(C)C)C(=O)CNC[C@H](C)NC(=O)c1nc[nH]c1C(=O)N[C@@H](C)C(=O)O	-13.7%	-10.6	-7.5%	3.6%	-2.3%
COc1ccc(Cl)cc1Nc1nc(C)nc2c1oc1ccccc12	?	19.0	-21.8%	19.5%	13.1%
Cc1cccc(NS(=O)(=O)c2cc([N+](=O)[O-])ccc2C)n1	4.6%	17.0	-16.3%	-4.1%	-0.9%
COCCN(Cc1nc2ccccc2c(=O)[nH]1)C(=O)c1cccc(S(=O)(=O)N2CCCC2)c1	?	30.9	-4.3%	6.3%	-4.1%
CCCCCCCCCCCCCCCC[n+]1ccc(C)c2ccccc21	0.708µM*	.	0.794µM*	.	.
CC(C)Oc1ccc(C(=O)OCC(=O)NCCNC(=O)COC(=O)c2ccc(OC(C)C)cc2)cc1	?	43.5	-23.1%	-11.5%	-1.0%
